Laboratory results published in PubChem BioAssay AID1159580 (chemical genetic matrix, 2015).
“And” between values parts separate entries of the source, which are not always exact repeats. Identical values can stand only once. Among all 5,500 compounds or so, about 2,000 (36%) were called active. Another 18% or so got no clear call; they are omitted. No stated cut-off is given here; in the data, active means normalized growth mostly below about 0.91 (no sharp cut-off); inconclusive means no clear call, values can overlap the other calls; inactive means mostly above about 0.92. The list shows a part of the results.

Assay: chemical genetic growth profiling, strain panel (AID 1159580);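 further: tested at 20 µM; growth read once vehicle control cultures reached saturation at 30 °C; 1 = growth at the plate median or of vehicle wells; lower values mean less growth of the strain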
Conditions: growth OD

Measured: normalized growth

CN(C)CCCN1c2ccccc2CCc2ccc(Cl)cc21
inactive: S. cerevisiae deletion strains, locus YJR066W, strain TOR1, hits give low values 0.923 | S. cerevisiae deletion strains, locus YKL009W, strain mrt4, hits give low values 0.971 | S. cerevisiae deletion strains, locus YKL068W, hits give low values 0.991 | S. cerevisiae deletion strains, locus YKL085W, strain MDH1 (second series), hits give low values 0.994 | S. cerevisiae deletion strains, locus YKL085W, strain MDH1, hits give low values 0.994 | S. cerevisiae deletion strains, locus YKL160W, strain elf1, hits give low values 0.993 | S. cerevisiae deletion strains, locus YKL190W, strain CNB1, hits give low values 0.953 | S. cerevisiae deletion strains, locus YKR026C, strain gcn3, hits give low values 1.01 | S. cerevisiae deletion strains, locus YKR091W, strain srl3, hits give low values 1 | S. cerevisiae deletion strains, locus YLL001W, strain dnm1, hits give low values 1.01 | S. cerevisiae deletion strains, locus YLL026W, hits give low values 0.982 | S. cerevisiae deletion strains, locus YLL041C, strain sdh2, hits give low values 1 | S. cerevisiae deletion strains, locus YLR027C, strain aat2, hits give low values 0.996 | S. cerevisiae deletion strains, locus YLR058C, strain SHM2, hits give low values 0.946 | S. cerevisiae deletion strains, locus YLR102C, strain apc9, hits give low values 0.995 | S. cerevisiae deletion strains, locus YLR113W, strain HOG1, hits give low values 0.983 | S. cerevisiae deletion strains, locus YLR221C, strain rsa3, hits give low values 0.999 | S. cerevisiae deletion strains, locus YLR258W, strain gsy2, hits give low values 0.961 | S. cerevisiae deletion strains, locus YLR262C, strain YPT6 (second series), hits give low values 1.14 | S. cerevisiae deletion strains, locus YLR262C, strain YPT6, hits give low values 1.33 | S. cerevisiae deletion strains, locus YLR268W, strain sec22, hits give low values 0.961 | S. cerevisiae deletion strains, locus YLR320W, strain mms22, hits give low values 1 | S. cerevisiae deletion strains, locus YLR330W, strain CHS5, hits give low values 0.996 | S. cerevisiae deletion strains, locus YLR342W, strain FKS1, hits give low values 0.998 | S. cerevisiae deletion strains, locus YLR357W, strain rsc2, hits give low values 0.974 | S. cerevisiae deletion strains, locus YLR370C, strain arc18, hits give low values 0.993 | S. cerevisiae deletion strains, locus YLR371W, strain rom2, hits give low values 0.984 | S. cerevisiae deletion strains, locus YLR384C, strain iki3, hits give low values 1 | S. cerevisiae deletion strains, locus YML016C, strain PPZ1, hits give low values 0.978 | S. cerevisiae deletion strains, locus YML032C, strain rad52, hits give low values 0.967 | S. cerevisiae deletion strains, locus YML120C, strain ndi1, hits give low values 0.986 | S. cerevisiae deletion strains, locus YML124C, strain tub3, hits give low values 0.989 | S. cerevisiae deletion strains, locus YMR058W, strain fet3, hits give low values 0.966 | S. cerevisiae deletion strains, locus YMR078C, strain ctf18, hits give low values 0.989 | S. cerevisiae deletion strains, locus YMR125W, strain sto1, hits give low values 0.962 | S. cerevisiae deletion strains, locus YMR129W, hits give low values 1 | S. cerevisiae deletion strains, locus YMR205C, strain PFK2, hits give low values 0.979 | S. cerevisiae deletion strains, locus YMR223W, strain ubp8, hits give low values 0.934 | S. cerevisiae deletion strains, locus YMR231W, strain pep5, hits give low values 0.999 | S. cerevisiae deletion strains, locus YMR263W, strain SAP30, hits give low values 0.892 and 1.04 | S. cerevisiae deletion strains, locus YMR307W, strain GAS1, hits give low values 0.726 | S. cerevisiae deletion strains, locus YNL067W, strain RPL9B, hits give low values 0.924 | S. cerevisiae deletion strains, locus YNL071W, strain lat1, hits give low values 1.01 | S. cerevisiae deletion strains, locus YNL175C, strain NOP13, hits give low values 1.07 | S. cerevisiae deletion strains, locus YNL183C, strain NPR1, hits give low values 0.934 | S. cerevisiae deletion strains, locus YNL224C, strain SQS1, hits give low values 1.04 | S. cerevisiae deletion strains, locus YNL233W, strain BNI4, hits give low values 0.877 | S. cerevisiae deletion strains, locus YNL248C, strain rpa49, hits give low values 0.983 | S. cerevisiae deletion strains, locus YNL250W, strain rad50, hits give low values 0.996 | S. cerevisiae deletion strains, locus YNL271C, strain bni1, hits give low values 0.993 | S. cerevisiae deletion strains, locus YNL298W, strain CLA4, hits give low values 0.999 | S. cerevisiae deletion strains, locus YNL307C, strain MCK1, hits give low values 0.961 | S. cerevisiae deletion strains, locus YNL322C, strain KRE1 (second series), hits give low values 1.01 | S. cerevisiae deletion strains, locus YNL322C, strain KRE1, hits give low values 0.988 and 0.981 | S. cerevisiae deletion strains, locus YNR049C, strain mso1, hits give low values 1.01 | S. cerevisiae deletion strains, locus YNR052C, strain pop2, hits give low values 0.935 | S. cerevisiae deletion strains, locus YOL012C, strain htz1 1.42 | S. cerevisiae deletion strains, locus YOL147C, strain pex11, hits give low values 0.989 | S. cerevisiae deletion strains, locus YOR001W, strain rrp6, hits give low values 0.982 | S. cerevisiae deletion strains, locus YOR069W, strain VPS5, hits give low values 0.984 | S. cerevisiae deletion strains, locus YOR070C, strain gyp1, hits give low values 0.99 | S. cerevisiae deletion strains, locus YOR080W, strain dia2, hits give low values 1 | S. cerevisiae deletion strains, locus YOR083W, strain WHI5 (second series), hits give low values 1.1 | S. cerevisiae deletion strains, locus YOR083W, strain WHI5, hits give low values 0.985 | S. cerevisiae deletion strains, locus YOR136W, strain idh2, hits give low values 1.01 | S. cerevisiae deletion strains, locus YOR144C, strain elg1, hits give low values 0.991 | S. cerevisiae deletion strains, locus YOR184W, strain ser1, hits give low values 0.96 | S. cerevisiae deletion strains, locus YOR231W, strain MKK1, hits give low values 0.999 | S. cerevisiae deletion strains, locus YOR265W, strain rbl2, hits give low values 1 | S. cerevisiae deletion strains, locus YOR290C, strain snf2, hits give low values 0.903 | S. cerevisiae deletion strains, locus YOR316C, strain cot1, hits give low values 0.977 | S. cerevisiae deletion strains, locus YPL051W, strain arl3, hits give low values 0.989 | S. cerevisiae deletion strains, locus YPL078C, strain atp4, hits give low values 0.987 | S. cerevisiae deletion strains, locus YPL106C, strain sse1, hits give low values 1.02 | S. cerevisiae deletion strains, locus YPL240C, strain hsp82, hits give low values 0.99 | S. cerevisiae deletion strains, locus YPL241C, strain CIN2, hits give low values 0.986 and 0.999 | S. cerevisiae deletion strains, locus YPL256C, strain CLN2, hits give low values 1.02 | S. cerevisiae deletion strains, locus YPR119W, strain clb2, hits give low values 0.993 | S. cerevisiae deletion strains, locus YPR141C, strain kar3, hits give low values 0.99 | S. cerevisiae deletion strains, locus YPR167C, strain met16, hits give low values 0.986 | S. cerevisiae deletion strains, strain wtn01, hits give low values 0.928 | S. cerevisiae strains, strain wild type, hits give low values 0.902
active: S. cerevisiae deletion strains, locus YKR001C, strain vps1, hits give low values 0.644 | S. cerevisiae deletion strains, locus YLR039C, strain RIC1, hits give low values 1.35 [resistant] | S. cerevisiae deletion strains, locus YLR342W, strain FKS1 (second series), hits give low values 0.615 | S. cerevisiae deletion strains, locus YLR418C, strain cdc73, hits give low values 0.64 | S. cerevisiae deletion strains, locus YNL209W, strain ssb2, hits give low values 0.926 | S. cerevisiae deletion strains, locus YOL006C, strain TOP1, hits give low values 0.311 | S. cerevisiae deletion strains, locus YOR061W, strain CKA2, hits give low values 0.847 | S. cerevisiae deletion strains, locus YOR106W, strain vam3, hits give low values 0.846 | S. cerevisiae deletion strains, locus YOR270C, strain vph1, hits give low values 0.567 | S. cerevisiae deletion strains, locus YPR163C, strain tif3, hits give low values 0.728
